Measured values reported in PubChem BioAssay AID435003 (Sanford-Burnham Center for Chemical Genomics, 2010).
The whole screen tested about 330,000 compounds, of which about 1,700 (0.52%) were called active. The sample holds actives, similar compounds and a random draw of the others, so the mix is not that of the screen. Values without a mark were called inactive. Cut-off read from the data, not from the text of the source: active = inhibition above about 50%; inactive = the rest.

assay: lowers stimulated NF-kB reporter luminescence – cell-based, uHTS, TCR NF-kB activation inhibitor project, primary screen (AID 435003); conditions: Jurkat, PMA/ionomycin-induced NF-kB luciferase reporter, at 4 µM, active compounds read high

| SMILES | inhibition |
| --- | --- |
| Cc1ccc(S(=O)(=O)N(C)C2(C)CCS(=O)(=O)C2)cc1 (stereo not drawn) | 7.55% |
| CCc1sc(C(=O)N2CCN(CC(=O)Nc3cccc(F)c3)CC2)cc1C | -11.7% |
| Cc1ccccc1N1CCN(Cc2nc(Cc3ccccc3F)no2)CC1 | 5.46% |
| COc1cc2c(cc1OC)CN(C(=O)c1cc(=O)c3ccccc3o1)CC2 | 50.7% (active) |
| O=[N+]([O-])c1ccc(N2CCNCC2)cc1NCc1cccnc1 | 1.76% |
| COc1ccccc1N1CCN(C(=O)c2c(-c3c(Cl)cccc3Cl)noc2C)CC1 | -3.34% |
| O=C(COC(=O)c1ccccc1O)NCc1ccco1 | -0.428% |
| COc1ccc(CCNC(=O)/C(C#N)=C2\N=C(NC(=O)c3cccs3)c3ccccc32)cc1 | -17.6% |
| Cc1ccc(S(=O)(=O)NC2CCCCCC2)cc1 | -18.9% |
| CSc1ccc(S(=O)(=O)Nc2cccc(F)c2)cc1 | -8.25% |
| Cc1c(C)c(C)c(S(=O)(=O)N2CCC3(CC2)OCCO3)c(C)c1C | -2.3% |
| Cc1ccc(NC(=O)Cn2nnc(C(=O)NCc3ccco3)c2N)c(C)c1 | -3.15% |
| CCOC(=O)c1cc(-c2ccc(F)cc2)n(CC(=O)NCc2ccccn2)c1C | -17.7% |
| CC(C)(C)Nc1c(-c2cccs2)nc2ccccn12 | -10.6% |
| COc1cc2c(cc1OC)CN(C(=O)c1ccc(S(=O)(=O)N3CCCCCC3)cc1)CC2 | 12.2% |
| COc1ccc(-c2c(NC(=O)c3ccco3)oc3ccc(Cl)cc3c2=O)cc1 | -5.27% |
| CN(c1ccccc1)S(=O)(=O)c1ccc(Cl)c(C(=O)OCC(=O)NCc2ccco2)c1 | -10.7% |
| O=C(NCc1ccc2c(c1)OCO2)c1cc([N+](=O)[O-])ccc1N1CCOCC1 | 60.2% (active) |
| COc1ccc(NC(=O)CN2C(=O)COc3ccc(S(=O)(=O)N4CCOCC4)cc32)c(OC)c1 | 0.923% |
| CC(C)c1ccc(-c2noc(C3CCCN(S(C)(=O)=O)C3)n2)cc1 (stereo not drawn) | -30.6% |
| Cc1c(NS(=O)(=O)c2cc(C(=O)NCCc3ccc(F)cc3)cc(Cl)c2Cl)c(=O)n(-c2ccccc2)n1C | 13.5% |

| SMILES | inhibition |
| --- | --- |
| C=CCn1c(SCC(=O)NCC2CCCO2)nc2sc(C)c(C)c2c1=O (stereo not drawn) | -2.81% |
| O=C(Nc1ccc(CSc2ccccc2)cc1)c1ccc(CN2CCOCC2)cc1 | 69% (active) |
| O=[N+]([O-])/C=C1\CCCCCN1 | -12.2% |
| Cc1cc(C(=O)COc2ccc(Br)cc2F)c(C)n1C1CC1 | -9.16% |
| COc1ccc(NC(=O)c2nc(-n3nc(C)cc3C)ccc2Cl)cc1Cl | -8.27% |
| COc1ccc(CNC(=O)C2CCN(S(C)(=O)=O)CC2)cc1 | 11.1% |
| Oc1ccc(/C=N/Nc2ccc(C(F)(F)F)cn2)cc1O | 59.5% (active) |
| COc1cc([C@H](Cc2ccccc2)NC(C)=O)oc(=O)c1 | 8.38% |
| CCOc1ccc(C2C(C(=O)NC)=C(C)Nc3nc4ccccc4n32)cc1OC (stereo not drawn) | 6.25% |
| Cn1c(-c2ccc(C(F)(F)F)cc2)cc2onc(-c3ccccc3)c2c1=O | -242% |
| Cc1ccc(C(=O)OCC(=O)Nc2ccc(Cl)cn2)cc1S(=O)(=O)N1CCOCC1 | 3.39% |
| CCCC(C(=O)NC1CCCC1)N(C(=O)Cn1nnc(-c2ccc(C)o2)n1)c1cccc(O)c1 (stereo not drawn) | 7.15% |
| NS(=O)(=O)c1ccc(CCNS(=O)(=O)c2cccc3cccnc23)cc1 | -18.6% |
| O=C(CCNC(=O)c1ccc(Br)cc1)Nc1cccc(S(=O)(=O)N2CCCCC2)c1 | 51.4% (active) |
| CN(C)C(CNC(=O)c1ccc(S(=O)(=O)NCc2ccco2)cc1)c1ccccc1 (stereo not drawn) | -19.3% |
| CCN(CC)CCCNC(=O)c1cc2c(=O)[nH]c3ccc(C)cc3c2s1 | -1.96% |
| C[C@@H]1NC(=O)[C@@]2(C)[C@@H](c3ccccc3)[C@H]3COc4ccccc4[C@@H]3N2C1=O | 7.9% |
| COc1ccc(NC(=O)N(C)C[C@H]2Oc3ccc(NC(=O)C4CC4)cc3C(=O)N([C@H](C)CO)C[C@@H]2C)cc1 | -11.5% |
| O=C(NCCC1CCCCN1S(=O)(=O)c1cccs1)C(=O)Nc1ccc(F)cc1F (stereo not drawn) | 57.9% (active) |
| Cc1ccc2nc(SC(C)C(=O)NCc3ccco3)[nH]c2c1 (stereo not drawn) | 7.59% |
| O=C(CSc1ncnc2scc(-c3ccccc3)c12)NCc1ccc2c(c1)OCO2 | 1.29% |

| SMILES | inhibition |
| --- | --- |
| N/C(=N\c1nc2ccccc2o1)NC(=O)C(Cc1ccccc1)N1C(=O)c2ccccc2C1=O (stereo not drawn) | -5.81% |
| COC(=O)c1ccc(NC(=O)c2cc3c(CO)cnc(C)c3oc2=Nc2cccc(C(N)=O)c2)cc1 | -7.55% |
| COc1ccccc1C1C2=C(COC2=O)Nc2cc3c(cc21)OCO3 (stereo not drawn) | 70.3% (active) |
| Cc1ccc(S(=O)(=O)C2(S(=O)(=O)c3ccc(C)cc3)CCCC2)cc1 | 59.5% (active) |
| Oc1cccc(/C=N/Nc2ccc(Cl)nn2)c1O | 54.9% (active) |
| COc1ccccc1NC(=O)C1=C(C)Nc2nc3ccccc3n2C1c1cccs1 (stereo not drawn) | 58.1% (active) |
| Cc1c(/C=N\NC(=O)c2cc3ccccc3o2)c2ccccc2n1C | 67.3% (active) |
| COC(=O)C1=NN(c2ccccc2)C2C(=O)N(c3ccccc3OC)C(=O)C12 (stereo not drawn) | 25.7% |
| COc1cc(N=Cc2c(O)[nH]c3ccccc23)cc(OC)c1OC | 76.1% (active) |
| CCOc1ccc(N/C=C/C(=O)c2cc(OC)c(OC)c(OC)c2)cc1 | 44.3% |
| COc1ccc(NC(=O)C(CC(C)C)NS(=O)(=O)c2ccc3c(c2)CCN3C(C)=O)cc1OC (stereo not drawn) | -14% |
| O=C(Nc1cccc(S(=O)(=O)N2CCCC2)c1)c1cncc(Br)c1 | 1.27% |
| O=C1c2ccccc2C(Nc2ccc3c(c2)OCCO3)N1Cc1ccco1 (stereo not drawn) | 4.45% |
| CCOc1ccccc1CNS(=O)(=O)c1cc(-c2cc(C)no2)ccc1C | 18% |
| COc1ccc(CNS(=O)(=O)c2ccc(-c3cnc(C4CC4)o3)cc2)cc1 | 18.4% |
| CC1=C(C(=O)NC2CC(C)(C)Cc3c2cnn3-c2ccc(C)cc2)OCCO1 (stereo not drawn) | 4.55% |
| COCCOC(=O)c1[nH]c2c(c1C)C(=O)CC(c1ccc(OC)cc1)C2 (stereo not drawn) | -19.4% |
| OC(CNCCc1ccc(Cl)cc1Cl)COc1ccccc1 (stereo not drawn) | 5.89% |
| COC(=O)Cc1[nH]n(-c2nc3ccccc3s2)c(=O)c1C(C)=Nc1ccc(OC)cc1 | 60.8% (active) |
| CCOc1ccc(N/C=C/C(=O)c2ccccc2)cc1 | -132% |
| Cc1ccc(CN2CCN(Cc3ccc(OCCO)cc3)CC2CCO)o1 (stereo not drawn) | 3.63% |
